# In article PMC5700166:
# How the values were obtained:
# Assay in all cases: protein-binding microarray (PBM); PBM: ~300 nM protein, 6 mM HEPES pH 7.8, 80 mM KCl, 0.5 mM EDTA, 0.5 mM EGTA, 6% glycerol, 35 ng/ul poly-dIdC, 1% milk, 1 h, room temperature; Ap Aiptasia and Nv Nematostella (sea anemones) / Co Capsaspora / Aq Amphimedon (sponge) / Dm Drosophila / Hu human; RHD is the Rel homology domain; high values mean tight binding
# Conditions in all cases: dsDNA, one strand shown
# GST-Ap-NF-kB RHD = target: T1, GST-Ap-NF-kB RHD (Exaiptasia pallida (Aiptasia), UniProt A0A913YAJ5 2-422)
# T1 sequence: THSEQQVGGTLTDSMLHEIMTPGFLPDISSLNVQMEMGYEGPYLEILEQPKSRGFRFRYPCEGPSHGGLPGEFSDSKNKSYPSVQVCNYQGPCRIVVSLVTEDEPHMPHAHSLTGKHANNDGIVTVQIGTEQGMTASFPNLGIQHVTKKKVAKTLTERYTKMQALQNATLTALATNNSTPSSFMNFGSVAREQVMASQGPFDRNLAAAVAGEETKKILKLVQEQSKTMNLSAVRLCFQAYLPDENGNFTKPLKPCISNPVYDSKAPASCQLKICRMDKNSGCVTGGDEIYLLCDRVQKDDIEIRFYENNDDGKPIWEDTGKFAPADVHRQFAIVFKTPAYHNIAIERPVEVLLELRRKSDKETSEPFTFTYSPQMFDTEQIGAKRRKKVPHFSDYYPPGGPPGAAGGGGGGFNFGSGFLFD
# [1] = target: T2, GST-Nv-NF-kB (Cys allele) (Nematostella vectensis, UniProt E5G601 2-411)
# T2 sequence: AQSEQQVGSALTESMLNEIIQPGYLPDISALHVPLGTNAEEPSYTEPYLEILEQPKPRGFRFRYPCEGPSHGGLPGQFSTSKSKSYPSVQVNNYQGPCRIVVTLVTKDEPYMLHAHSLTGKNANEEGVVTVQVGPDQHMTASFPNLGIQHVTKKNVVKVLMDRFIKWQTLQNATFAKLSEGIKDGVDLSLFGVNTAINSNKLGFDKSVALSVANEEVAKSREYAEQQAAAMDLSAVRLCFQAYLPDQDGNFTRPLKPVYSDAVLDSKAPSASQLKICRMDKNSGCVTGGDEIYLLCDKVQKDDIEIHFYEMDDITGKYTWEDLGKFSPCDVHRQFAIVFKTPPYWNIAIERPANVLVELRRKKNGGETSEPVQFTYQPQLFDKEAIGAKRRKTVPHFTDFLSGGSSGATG
# GST-Co-NF-kB = target: T3, GST-Co-NF-kB (Capsaspora owczarzaki, UniProt F1ARL5 200-546)
# T3 sequence: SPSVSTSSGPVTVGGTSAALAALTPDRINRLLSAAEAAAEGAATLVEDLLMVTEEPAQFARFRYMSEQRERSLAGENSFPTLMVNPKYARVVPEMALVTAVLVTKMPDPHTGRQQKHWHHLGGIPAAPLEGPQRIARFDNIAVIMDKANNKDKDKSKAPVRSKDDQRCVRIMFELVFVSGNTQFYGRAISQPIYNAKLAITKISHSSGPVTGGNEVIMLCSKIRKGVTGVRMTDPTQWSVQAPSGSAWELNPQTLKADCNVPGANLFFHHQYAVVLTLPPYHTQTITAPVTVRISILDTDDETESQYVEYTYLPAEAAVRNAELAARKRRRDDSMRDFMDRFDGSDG
# GST-Dm-Relish = target: T4, GST-Dm-Relish (Drosophila melanogaster, UniProt Q94527 99-473)
# T4 sequence: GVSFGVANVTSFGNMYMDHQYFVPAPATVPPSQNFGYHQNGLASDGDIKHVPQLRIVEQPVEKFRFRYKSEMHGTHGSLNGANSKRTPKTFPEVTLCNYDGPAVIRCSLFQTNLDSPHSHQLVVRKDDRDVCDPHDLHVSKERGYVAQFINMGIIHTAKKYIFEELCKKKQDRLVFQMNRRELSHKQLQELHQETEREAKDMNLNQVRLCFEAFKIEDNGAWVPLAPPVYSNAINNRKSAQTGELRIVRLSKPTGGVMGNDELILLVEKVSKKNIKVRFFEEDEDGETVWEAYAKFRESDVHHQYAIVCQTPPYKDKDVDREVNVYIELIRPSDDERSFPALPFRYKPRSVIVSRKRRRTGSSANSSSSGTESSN
# GST-Aq-NF-kB = target: T5, GST-Aq-NF-kB (Amphimedon queenslandica, UniProt A9Y5G7 2-389)
# T5 sequence: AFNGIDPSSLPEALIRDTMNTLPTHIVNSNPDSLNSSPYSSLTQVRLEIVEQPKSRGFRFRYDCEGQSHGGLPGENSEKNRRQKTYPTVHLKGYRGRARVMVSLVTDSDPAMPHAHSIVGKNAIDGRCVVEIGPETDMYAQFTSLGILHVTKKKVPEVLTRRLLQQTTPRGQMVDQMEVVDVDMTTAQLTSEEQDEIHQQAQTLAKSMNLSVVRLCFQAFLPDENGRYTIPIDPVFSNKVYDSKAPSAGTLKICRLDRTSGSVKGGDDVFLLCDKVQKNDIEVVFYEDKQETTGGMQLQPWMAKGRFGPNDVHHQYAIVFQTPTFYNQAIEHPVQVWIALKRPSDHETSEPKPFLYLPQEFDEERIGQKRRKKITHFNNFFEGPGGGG
# GST-Hu-p50 = GST-Hu-p50 (Homo sapiens, UniProt P19838 7-356)
# Sequence of GST-Hu-p50 (P19838 7-356): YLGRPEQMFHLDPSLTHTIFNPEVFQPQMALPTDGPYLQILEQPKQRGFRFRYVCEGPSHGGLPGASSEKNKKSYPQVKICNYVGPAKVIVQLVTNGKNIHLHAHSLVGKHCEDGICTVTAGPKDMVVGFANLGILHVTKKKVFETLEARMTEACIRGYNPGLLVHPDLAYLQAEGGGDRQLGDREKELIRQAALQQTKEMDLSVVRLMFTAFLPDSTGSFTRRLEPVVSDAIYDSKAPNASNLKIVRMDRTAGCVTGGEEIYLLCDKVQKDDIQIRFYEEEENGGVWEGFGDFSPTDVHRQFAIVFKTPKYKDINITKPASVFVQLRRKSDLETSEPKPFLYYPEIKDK
Sequence,binding signal (GST-Ap-NF-kB RHD),binding signal [1],binding signal (GST-Co-NF-kB),binding signal (GST-Dm-Relish),binding signal (GST-Aq-NF-kB),binding signal (GST-Hu-p50)
CCGATTAACATCAGGAAATACCCTGATGTTAATCGGGTCTTGATTCGCTTGACGCTGCTG,6.05 z-score,8.7 z-score,1.14 z-score,7.3 z-score,9.37 z-score,6.12 z-score
CCGATTAACATCAGAAACTTCCCTGATGTTAATCGGGTCTTGATTCGCTTGACGCTGCTG,4.46 z-score,5.22 z-score,2.41 z-score,4.16 z-score,5.51 z-score,4.25 z-score
CCGATTAACATCAGAGATCCCCCTGATGTTAATCGGGTCTTGATTCGCTTGACGCTGCTG,7.26 z-score,6.17 z-score,4.52 z-score,6.84 z-score,5.8 z-score,6.13 z-score
CCGATTAACATCAAAAAGCCCCGTGATGTTAATCGGGTCTTGATTCGCTTGACGCTGCTG,6.52 z-score,8.2 z-score,1.43 z-score,8.47 z-score,7.21 z-score,6.06 z-score
CCGATTAACATCAACACTCCCCCTGATGTTAATCGGGTCTTGATTCGCTTGACGCTGCTG,5.32 z-score,4.24 z-score,5.26 z-score,2.43 z-score,4.25 z-score,5.34 z-score
CCGATTAACATCAGGGGGTTGCATGATGTTAATCGGGTCTTGATTCGCTTGACGCTGCTG,5.29 z-score,3.67 z-score,2.22 z-score,4.83 z-score,4.08 z-score,5.29 z-score
CCGATTAACATCAGGGGACTTCATGATGTTAATCGGGTCTTGATTCGCTTGACGCTGCTG,6.7 z-score,5.76 z-score,2.35 z-score,6.09 z-score,5.48 z-score,5.72 z-score
CCGATTAACATCAGGGGGGAGAATGATGTTAATCGGGTCTTGATTCGCTTGACGCTGCTG,6 z-score,4.08 z-score,7.95 z-score,3.85 z-score,4.82 z-score,6.41 z-score
CCGATTAACATCAAATAAGCCCCTGATGTTAATCGGGTCTTGATTCGCTTGACGCTGCTG,3.57 z-score,5.54 z-score,1.15 z-score,4.29 z-score,5.74 z-score,4.31 z-score
CCGATTAACATCAGGGGGGAGACTGATGTTAATCGGGTCTTGATTCGCTTGACGCTGCTG,5.88 z-score,4.78 z-score,6.95 z-score,3.61 z-score,4.79 z-score,6.44 z-score
CCGATTAACATCAGGGATTTTTATGATGTTAATCGGGTCTTGATTCGCTTGACGCTGCTG,5.66 z-score,6.48 z-score,1.77 z-score,7.93 z-score,6.66 z-score,5.31 z-score
CCGATTAACATCAGGGGGGAACATGATGTTAATCGGGTCTTGATTCGCTTGACGCTGCTG,6.4 z-score,4.35 z-score,9.73 z-score,4.25 z-score,5.22 z-score,5.4 z-score
CCGATTAACATCAAAATTCCCGTTGATGTTAATCGGGTCTTGATTCGCTTGACGCTGCTG,3.98 z-score,6.87 z-score,4.03 z-score,5.57 z-score,6.15 z-score,5.26 z-score
